# In the library only some 3.5% were active in any assay of this set; here they are far more common.
# TEAD-YAP block: TEAD-YAP interaction inhibition | inhibition, % at 9.12 µM | HEK-TIYL cells, TEAD-Gal4/YAP UAS-luciferase luminescence | 1.4% of 640,000 active; in the data active means inhibition above about 32%;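 further: 0% = median of test compound wells and 100% = reference inhibitor wells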
# FBW7 activator: human FBW7 E3 ligase activation, primary screen; normalized activity (activation), % at 26.1 µM; Q969H0; 0.13% of 650,000 active; AID 1259310; AlphaScreen FBW7–phospho-cyclin E peptide binding, activator screen; in the data active means normalized activity above about 1.9%;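 further: purified mutant Fbw7 with reduced substrate affinity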
# GPR151 activ: activates the human receptor GPR151; AID 1508602; activation, % at 11.2 µM; Q8TDV0; PathHunter beta-arrestin GPR151 cells, luminescence; 1% of 650,000 active; in the data active means activation above about 4.9%;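 further: 0% = median of compound wells and 100% = cells with positive control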
# MITF primary: human MITF inhibition, primary screen | O75030 | AlphaScreen MITF homodimerization, bead proximity signal | inhibition, % at 2.6 µM | 0.91% of 650,000 active | AID 1259374; in the data active means inhibition above about 50%;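 further: 0% = vehicle wells with protein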
# * marks the source's active call; other numbers are inactive results.
SMILES,TEAD-YAP block,FBW7 activator,GPR151 activ,MITF primary
O=S(=O)(Nc1ccc(Cl)c2cccnc12)c1ccccc1,53*,0,-1,18
Cc1cc(C)c2c3c1C1C=CCC1CN3C(C(=O)O)C1CC=CC21 (centres undefined),-2,2.5*,0,25
O=C(CCC(=O)N/N=C/c1cccc([N+](=O)[O-])c1)N/N=C/c1cccc([N+](=O)[O-])c1,2,0,-1,-5
Cc1ccc(N2C(=O)C3ON(c4ccccc4C)C(c4ccco4)C3C2=O)cc1 (centres undefined),4,0,-2,1
Cc1cncc2cccc(NC3CCCNC3)c12 (centres undefined),94*,0,1,-2
COc1ccc2nc(N3CCN(C(=O)C4CCCN4S(C)(=O)=O)CC3)sc2c1 (centres undefined),1,0,1,-7
Cn1cnn(CN2CCN(c3ccc(O)cc3)CC2)c1=S,11,0,0,11
Cc1ccc2nc(C)c(C(=O)N(C)C(C)C)n2c1,14,0,1,11
c1ccc2c(c1)Cn1nc(-c3c[nH]c4ccccc34)nc1-2,77*,0,-10,3
CCC(C)NC(=O)C(C)n1c2ccccc2c2nc(=O)cc(C)n21 (centres undefined),0,0,-1,8
N#C/C(=C/c1ccoc1)c1nc(C2CC2)cs1,-45,0,1,-5
S=c1nc(Nc2cc(Cl)cc(Cl)c2)c2ccccc2[nH]1,5,0,0,-1
Cc1ncc(CO)c(/C=N/Nc2nc3ccccc3[nH]2)c1O,-11,-1,1,86*
CN(Cc1nc2ccc(Cl)cc2[nH]1)C(=O)CC1C(=O)NCCN1Cc1cccc(F)c1 (centres undefined),-13,0,-1,12
Cc1sc(NC(=O)c2ccc(Cl)s2)c(C(N)=O)c1-c1ccc(F)cc1,36*,0,1,8
c1ccc(-c2cnn3c(NCCc4cccnc4)ccnc23)cc1,80*,0,-1,-6
COc1ccc(C2CC(=O)C(C=Nc3ccc(C)cc3)=C(O)C2)cc1 (centres undefined),1,0,-1,-6
O=S(=O)(NCc1ccncc1)c1ccc(Br)s1,34*,0,4,-8
Cc1ccsc1/C=N/Nc1cccc(C(=O)O)c1,48*,0,-6,2
O=C1NC(c2ccc(O)cc2)C(C(=O)c2cccs2)C(O)(C(F)(F)F)N1 (centres undefined),0,0,2,-3
COc1ccccc1CNS(=O)(=O)c1ccc(F)c(C(=O)Nc2ccc(Cl)cc2Cl)c1,4,0,0,20
CC(C)NCCOCCOc1c(Cl)cccc1Cl,-18,0,0,35
CCCCc1nnc(-c2cc3ccccc3n2CC#N)o1,1,0,2,3
COc1cc2c(cc1OC)C(C(=O)N1CCCCC1)C1c3ccccc3CCN1C2=O (centres undefined),-6,1.9*,-1,24
O=C(NC1CCN(S(=O)(=O)c2ccc(F)cc2)CC1)c1ccco1,-1,0,0,-12
SMILES,TEAD-YAP block,FBW7 activator,GPR151 activ,MITF primary
Cc1nc2sc(-c3ccccc3)cc2c(=O)[nH]1,66*,0,-4,-1
O=[N+]([O-])c1cccc(-c2csc(Nc3ccc4c(c3)OCO4)n2)c1,-21,0,-1,26
O=C(O)C1C2CC=CC2c2cc(Oc3ccccc3)cc3c2N1CC1CC=CC31 (centres undefined),-2,2.3*,0,0
Nc1ncc(-c2ccncc2)nc1NCc1ccccc1,7,0,2,-2
Cc1cc(NC(=O)C(C)NCCc2ccccc2)no1 (centres undefined),-1,0,1,22
CCCCOc1ccccc1C1C(C(=O)OCC)=CN(Cc2ccc(Cl)cc2)C=C1C(=O)OCC,7,0,0,9
CCOc1ccc(S(=O)(=O)N(C(=O)c2ccncc2)c2ccc3oc(C)c(C(=O)OC)c3c2)cc1,64*,0,3,-8
OCCC1CN(Cc2ccn[nH]2)CCN1Cc1ccccc1F (centres undefined),5,0,-1,2
N#Cc1cc2c(nc1SCC(=O)C13CC4CC(CC(C4)C1)C3)CCC2,1,0,0,1
Cc1cccc(NC(c2ccccc2F)c2ccc3cccnc3c2O)n1 (centres undefined),24,0,-1,6
COc1cccc2c1OC(c1cccc(Cl)c1)N1N=C(c3ccc(C)o3)CC21 (centres undefined),41*,0,-1,5
CC(=O)Nc1ccc(Nc2ccnc(Nc3nccc4ccccc34)n2)cc1,48*,0,0,25
N#CC1=C(N)n2ncc(C#N)c2NC1c1ccccc1 (centres undefined),2,0,-1,-11
Cc1ccc(C(=O)Nc2cc3ccccc3oc2=O)cc1C,62*,0,-2,-3
